The panel holds about 83,000 compounds, 20% with a hit somewhere; the sample as a whole holds those more often.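 Compound tested at a single concentration for 48 hours in 96-well plates; a percent growth value below 10 was scored as active.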 Active and inactive are the calls of the source.
Legend:
Experiment in all cases: NCI-60 one-dose screen, 48 h (100 = growth as untreated, 0 = no growth, -100 = all killed)
Details in all cases: 10 µM unless noted
[1] = tested on: DU-145 prostate
[2] = tested on: K-562 leukemia
[3] = tested on: MALME-3M melanoma
[4] = tested on: MDA-MB-231 breast
[5] = tested on: RXF 393 renal
[6] = tested on: SF-268 CNS
[7] = tested on: SF-295 CNS
[8] = tested on: SF-539 CNS
[9] = tested on: UACC-257 melanoma
[10] = tested on: M14 melanoma

Measured: growth

O=C1c2c(c3c4cc(Br)ccc4[nH]c3c3ccc4ccccc4c23)C(=O)N1O
inactive: [1] 103% | [2] 71.6% | [3] 126% | [4] 81.7% | [5] 103% | [6] 81.1% | [7] 84.7% | [8] 96.4% | [9] 88.5% | [10] 94.1%

Cc1ccccc1-n1nnc(C(=O)Nc2nc(-c3ccccc3)c(-c3ccccc3)s2)c1C
inactive: [1] 87.6% [50 µM] | [2] 53.5% [50 µM] | [3] 80% [50 µM] | [4] 85.3% [50 µM] | [5] 69% [50 µM] | [6] 69.6% [50 µM] | [7] 80.6% [50 µM] | [8] 77.1% [50 µM] | [9] 61.5% [50 µM] | [10] 78.7% [50 µM]

O=C1CC2c3cc(-c4cc5ccccc5o4)ccc3CCN2C(=O)N1c1ccccc1 (stereo not given)
inactive: [1] 96.5% | [2] 58.4% | [3] 71.6% | [4] 93.3% | [5] 114% | [6] 92.4% | [7] 90% | [8] 106% | [9] 87.8% | [10] 90.7%

CC1SC(c2cccc(Oc3ccccc3)c2)N(CCc2cccs2)C1=O (stereo not given)
active: [1] -6.09% | [2] 9.44% | [3] -72.7% | [4] -47.5% | [5] -90.6% | [6] -5.54% | [7] -35.6% | [8] -82.3% | [9] -45.1% | [10] -74%

COc1ccc(Cn2c(Br)c3c(c2-c2cc(OC)c(OC)c(OC)c2)CCc2sc(N)nc2-3)cc1
inactive: [1] 12.4% | [3] 47.7% | [4] 12.6% | [6] 44.3% | [7] 43.7% | [9] 57.5% | [10] 12%
active: [2] 4.43% | [5] -0.407% | [8] -13.5%

O=C1/C(=C/c2ccc(Cl)cc2)CN(Cc2cn(CCCNc3ccnc4cc(Cl)ccc34)nn2)C/C1=C\c1ccc(Cl)cc1
active: [1] -11.6% | [2] 0.972% | [3] -64.6% | [4] -58.4% | [5] -97.6% | [6] -84.7% | [7] -56.1% | [8] -91.5% | [9] -69.4% | [10] -64.9%

Cc1ccc(NS(=O)(=O)c2ccc(-c3cnc(C4CC4)o3)cc2)cc1
active: [10] 9.71%
inactive: [1] 49.7% | [2] 14.6% | [3] 47.9% | [4] 44.7% | [5] 26.5% | [6] 50.1% | [7] 19.9% | [8] 26.7% | [9] 55.1%

O=C(NCc1cccnc1)c1ccc([N+](=O)[O-])o1
active: [1] -67.6% | [3] -61% | [5] -9.05% | [8] -30.9% | [9] -7.66% | [10] -81.2%
inactive: [2] 22.1% | [4] 107% | [6] 33% | [7] 20.8%

C=C(C)CCCC(C)CC#N (stereo not given)
inactive: [1] 105% | [2] 105% | [3] 88% | [4] 115% | [5] 105% | [6] 94.6% | [7] 94.3% | [8] 95.6% | [9] 104% | [10] 96.5%

COc1cc(/C=C2\C(=O)N(c3c(Cl)cccc3Cl)c3ccccc32)cc(OC)c1O
active: [2] 8.62% | [7] 8.15%
inactive: [1] 36.8% | [3] 133% | [4] 72.4% | [5] 90.4% | [6] 40.9% | [8] 45.1% | [9] 46.1% | [10] 39.2%

COc1ccc(/C=C2\CN(Cc3cn(CCCNc4ccnc5cc(Cl)ccc45)nn3)C/C(=C\c3ccc(OC)c(OC)c3)C2=O)cc1OC
inactive: [1] 11.7% | [3] 17.8% | [9] 45.3%
active: [2] 4.56% | [4] -10.2% | [5] -95.1% | [6] -4.95% | [7] -55.9% | [8] 6.69% | [10] -21.5%

CCCCc1ccc(C(O)(CCN2CC3CCC(CC3)C2)c2ccccc2)cc1 (stereo not given)
inactive: [1] 99.8% | [2] 75.2% | [3] 95.7% | [4] 99.1% | [5] 96.2% | [6] 97.1% | [7] 102% | [8] 101% | [9] 95.2% | [10] 91.7%

Cc1cccc2c(=O)c3c(sc12)c(NCCNCCO)nc1ccccc13
inactive: [1] 27.3% | [5] 38.1% | [6] 56.6% | [7] 65% | [8] 50.6% | [9] 77.8%
active: [2] -65.7% | [3] -42.2% | [4] -15.3% | [10] -56.4%

COc1cc(/C=N/NC(=O)c2cnn3c2NC(c2ccccc2)C3)ccc1OC1CCCC1 (stereo not given)
inactive: [1] 26.5% | [2] 18.7% | [3] 40.1% | [4] 52.7% | [6] 36.9% | [9] 43.4% | [10] 22.8%
active: [5] -27.9% | [7] 6.52% | [8] -15.6%

FC(F)(F)Oc1ccc2c(c1)C[C@H]1C[C@@H](c3ccoc3)N2O1
inactive: [1] 110% | [2] 91.8% | [3] 109% | [4] 93.9% | [5] 134% | [6] 126% | [7] 91.2% | [8] 93.9% | [9] 87.4% | [10] 117%

COC(=O)c1c2c(c(C)[n+]([O-])c1C)C(=O)C=C(NCc1ccc(Cl)cc1)C2=O
active: [1] -83.7% | [2] 1.55% | [3] -95% | [4] -20.7% | [5] -31.7% | [6] 0.305% | [7] -59.7% | [8] -89.8% | [9] -84.7% | [10] -85.5%

CN(C)c1ccc(/C=C(\C#N)c2cc3ccccc3n2C)cc1
inactive: [1] 10.9% | [3] 56.9% | [4] 20.1% | [5] 10.5% | [6] 47.5% | [9] 68.9%
active: [2] 7.77% | [7] 7.63% | [8] -12.5% | [10] 8.17%

COc1ccc(OC2=CC(=O)c3ccc(C)nc3C2=O)cc1
inactive: [1] 102% | [2] 43.5% | [3] 128% | [4] 90.1% | [5] 88.9% | [6] 79.2% | [7] 96.8% | [8] 89.6% | [9] 93.8% | [10] 87.3%

O=C(Nc1ccc(F)cc1)c1ccc(C(=O)Nc2ccc(F)cc2)cc1
inactive: [1] 112% | [2] 98.7% | [3] 101% | [4] 102% | [5] 105% | [6] 107% | [7] 91.1% | [8] 89.9% | [9] 101% | [10] 105%

CCCCCn1c(=N)n(CC(O)COc2cccc(C)c2)c2ccccc21 (stereo not given)
active: [2] 6.52% | [3] -6.7% | [7] -27.4% | [8] -14.7% | [9] -19.6%
inactive: [1] 10.4% | [4] 22.8% | [5] 15.5% | [6] 25.6% | [10] 15.9%

Nc1cccc2c(=S)c3ccccc3[nH]c12
inactive: [1] 113% | [2] 91% | [3] 102% | [4] 68.3% | [5] 95.1% | [6] 92.5% | [7] 97.3% | [8] 96.9% | [9] 99% | [10] 102%

COc1ccc(C2SC(C)C(=O)N2CCc2cccs2)cc1OC (stereo not given)
inactive: [1] 93.3% | [2] 62.3% | [3] 119% | [4] 73.2% | [5] 86.1% | [6] 89.2% | [7] 75.5% | [8] 94.1% | [9] 75.7% | [10] 121%

O=S(=O)(Nc1ncccn1)c1ccc(Nc2ccc3nnc(-c4ccncc4)n3n2)cc1
inactive: [1] 108% | [2] 102% | [3] 97.6% | [4] 92.2% | [5] 118% | [6] 98.3% | [7] 100% | [8] 95.2% | [9] 103% | [10] 97.7%

COC(=O)C1C2CC3c4[nH]c5cc(OC)ccc5c4CCN3CC2CC(OC2CCCCO2)C1OC (stereo not given)
inactive: [1] 111% | [2] 95.2% | [3] 104% | [4] 96.8% | [5] 104% | [6] 101% | [7] 102% | [8] 97.6% | [9] 98.6% | [10] 103%

CCOC(=O)c1cc2c(n(C)c1=O)-c1cnn(-c3ccc(OC)cc3)c1CC2
inactive: [1] 117% | [2] 104% | [3] 95.1% | [4] 97.9% | [5] 102% | [6] 99.8% | [7] 91.7% | [8] 90.1% | [9] 93.6% | [10] 106%

COc1ncc(F)c(OC)n1
inactive: [1] 110% | [2] 100% | [3] 103% | [4] 115% | [5] 105% | [6] 104% | [7] 97.7% | [8] 107% | [9] 101% | [10] 102%

COc1cccc(C2CC(=O)Nc3cc4c(cc32)OCO4)c1OC (stereo not given)
inactive: [1] 103% | [2] 83.1% | [3] 93.1% | [4] 97.3% | [5] 87% | [6] 101% | [7] 84.9% | [8] 88.5% | [9] 99.4% | [10] 115%

— PubChem BioAssay (NCI)
